Measured values from PubChem BioAssay (NCI).
Compounds without any hit were thinned out: in the full panel of roughly 83,000, 20% have a hit.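 96-well plates, one dose, 48 hours. Percent growth reported; active if below 10.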 Values without a mark were called inactive. Calls of active or inactive are those of the source.

What was measured:
Experiment in all cases: NCI-60 one-dose screen, 48 h (100 = growth as untreated, 0 = no growth, -100 = all killed)
Details in all cases: 10 µM unless noted
SK-MEL-2 melanoma = test system: SK-MEL-2 melanoma
EKVX NSCLC = test system: EKVX NSCLC
SN12C renal = test system: SN12C renal
UO-31 renal = test system: UO-31 renal
TK-10 renal = test system: TK-10 renal
ACHN renal = test system: ACHN renal
CAKI-1 renal = test system: CAKI-1 renal
A498 renal = test system: A498 renal
CCRF-CEM leukemia = test system: CCRF-CEM leukemia
MOLT-4 leukemia = test system: MOLT-4 leukemia

| SMILES | growth (SK-MEL-2 melanoma) | growth (EKVX NSCLC) | growth (SN12C renal) | growth (UO-31 renal) | growth (TK-10 renal) | growth (ACHN renal) | growth (CAKI-1 renal) | growth (A498 renal) | growth (CCRF-CEM leukemia) | growth (MOLT-4 leukemia) |
| --- | --- | --- | --- | --- | --- | --- | --- | --- | --- | --- |
| Cn1c(=O)c2c(nc(NC3=NS(=O)(=O)c4ccccc43)n2CC(=O)N2CCc3ccccc32)n(C)c1=O | 106% | 102% | 96.9% | 75.9% | 108% | 102% | 92.7% | 58.9% | 101% | 112% |
| COc1ccc2cc(C(=O)c3coc4ccc(O)cc34)ccc2c1 | 97% | 103% | 98.8% | 68.4% | 103% | 107% | 92.6% | 105% | 56.4% | 81.1% |
| CCn1cc(C(=O)N/N=C/c2cccs2)c(=O)c2cc(F)c(N3CCNC(C)C3)c(F)c21 (stereo not given) | 103% | 34.1% | 70% | 66.8% | 83.9% | 87.2% | 46.5% | 104% | 67.2% | 75.1% |
| CCOc1nc(-c2ccccc2)cc2c(O)c(C(=O)NN)[nH]c(=O)c12 | 83.7% | 108% | 109% | 88.6% | 120% | 107% | 109% | 115% | 103% | 113% |
| O=C1NCCC12CCN(c1c(Cl)cncc1-c1ccc(O)cc1)CC2 | 105% | 86.4% | 99.6% | 77.8% | 86.9% | 70.2% | 90.3% | 85% | 98.9% | 102% |
| COc1ccc(C(=S)N2CCN(c3ccccc3Cl)CC2)cc1OC | 101% | 97.4% | 100% | 104% | 108% | 97.2% | 91.8% | 94.6% | 123% | 76.4% |
| Cc1ccc(-n2c(=S)[nH]c3sc4c(c3c2=O)CCC(=O)C4)cc1 | 39.6% | 93.7% | 40.3% | 43.8% | 83.5% | 39.4% | 28.6% | 109% | 20.8% | 48.9% |
| COc1ccc(CC(C#N)c2cc3ccccc3[nH]2)cc1 (stereo not given) | 113% | 95.9% | 92.7% | 61.5% | 118% | 93.9% | 72.6% | 84.2% | -27.2% (active) | 98.1% |
| C#COc1cccc(Nc2ncnc3ncc(NC(=O)CCl)cc23)c1 | 24.5% [6.25 µM] | 57.1% [6.25 µM] | 3.98% [6.25 µM] (active) | -68.1% [6.25 µM] (active) | -24.2% [6.25 µM] (active) | 7.63% [6.25 µM] (active) | 36.4% [6.25 µM] | 61.8% [6.25 µM] | 23.2% [6.25 µM] | 50.4% [6.25 µM] |
| COc1cc(NC(C)CCCNC(C)C)c2ncccc2c1OC (stereo not given) | 90.8% | 105% | 85.8% | 57.7% | 105% | 104% | 88.2% | 61.3% | 89.3% | 98.4% |
| O=C1/C(=C/c2ccc(Cl)cc2)COc2ccc(O)c(O)c21 | 69.9% | 51.7% | -51.5% (active) | -98.5% (active) | 16.7% | -66.3% (active) | -13.8% (active) | 114% | 4.29% (active) | 3.43% (active) |
| CNc1nc(S(=O)c2ccc(C#N)cc2)nc2ccccc12 (stereo not given) | 105% | 82.2% | 68.9% | 60.2% | 109% | 41.8% | 39.9% | 86% | 32.2% | 68.6% |
| O=C(Nc1ccc(-c2nc(N3CCOCC3)c3cccn3n2)cc1)Nc1cccnc1 | -4.42% (active) | -13.5% (active) | 6.41% (active) | -9.74% (active) | -17.4% (active) | -5.66% (active) | 8.83% (active) | -35% (active) | 12.6% | 5.84% (active) |
| O=C(N/N=C/c1ccc(F)cc1)c1ccc(C(F)(F)F)nc1Nc1cccc(C(F)(F)F)c1 | -29.1% (active) | 4.22% (active) | -12.1% (active) | -18.4% (active) | 3.93% (active) | -3.72% (active) | -7.66% (active) | -1.26% (active) | 0.801% (active) | -20.3% (active) |
| CN([O-])c1nc(N(C)[O-])nc(N2CCOCC2)n1.CN([O-])c1nc(N(C)[OH2+])nc(N2CCOCC2)n1.[Fe+3] | 84.9% [100 µM] | 14.5% [100 µM] | 99.9% [100 µM] | 72.3% [100 µM] | 110% [100 µM] | 82.8% [100 µM] | 85.8% [100 µM] | 109% [100 µM] | 11.7% [100 µM] | 30.3% [100 µM] |
| N=C(N)c1ccc(-c2ccc(-c3ccc(Cl)cc3)s2)nc1 | 103% | 59.1% | 52.5% | 44.6% | 103% | -75.9% (active) | -65% (active) | 84.5% | -45.8% (active) | -57.8% (active) |
| COc1cc(-c2cc(-c3cccs3)c(C#N)c(N3CCOCC3)n2)cc(OC)c1OC | 95.6% | 88.1% | 77.9% | 58.9% | 92.5% | 71.2% | 66.5% | 66.4% | 38.8% | 28.3% |
| NC(=O)CCC(C(=O)O)N1C(=O)c2ccc(O)cc2C1=O (stereo not given) | 97% | 101% | 108% | 93.1% | 114% | 93.1% | 80% | 115% | 91.1% | 59.1% |
| O=C(O)c1[nH]c(=O)[nH]c(=O)c1[N+](=O)[O-] | 158% | 119% | 108% | 96.3% | 119% | 102% | 95.2% | 118% | 113% | 77.4% |
| O=C1c2cccc3cccc(c23)C(=O)N1N1C(=O)c2cccc3c(N4CCOCC4)ccc(c23)C1=O | 107% | 94.1% | 88.8% | 68.7% | 141% | 95% | 87.4% | 64.3% | 122% | 108% |
| CN1CCN(c2ccc(NC(=O)c3nc4ccc5[nH]ncc5c4c4c3CCCC4)cc2C(F)(F)F)CC1 | 88.2% | 88.2% | 32.6% | 64.3% | 109% | 15.2% | 19.4% | 82.4% | 5.81% (active) | 36.1% |
| C=C(C)[C@@H]1CC[C@]2(C)[C@H](CC=C3[C@@H]4[C@H](C)[C@@H](C)CC[C@]4(CO)CC[C@]32C)[C@@]1(C)CCCN | -24.7% (active) | 74.1% | -4.38% (active) | 34.1% | -68.3% (active) | 63.4% | 22.4% | 72.5% | 0.722% (active) | -10.6% (active) |
| N#Cc1cnc(NCCc2ccncc2)nc1-n1cnc2ccccc21 | 34.6% | 72.6% | 65.1% | 33.3% | 20.4% | 26.1% | 8.54% (active) | 29.6% | 77.2% | 47.3% |
| CC(C)(C)[Si](C)(C)O[C@H]1C(=O)C=CN2CC=C[C@@H]12 | 112% [100 µM] | 91.2% [100 µM] | 97.4% [100 µM] | 80.3% [100 µM] | 108% [100 µM] | 101% [100 µM] | 104% [100 µM] | 97.9% [100 µM] | 106% [100 µM] | 118% [100 µM] |
| O=C1/C(=C/c2ccccc2Br)COc2ccc(O)c(O)c21 | 48.8% | 61.7% | -67.6% (active) | -92.1% (active) | 29.5% | -44.9% (active) | 22.2% | 116% | 1.62% (active) | 2.79% (active) |
| Oc1c(Cl)cc(Cl)c2ccc(Cn3cc(-c4cc(C(F)(F)F)cc(C(F)(F)F)c4)nn3)nc12 | 89.9% | 80.9% | 65.4% | 57% | 96.7% | 11.4% | 13.8% | 103% | 4.83% (active) | 2.95% (active) |
